According to PubChem BioAssay AID652015 (National Center for Advancing Translational Sciences (NCATS), 2013):
Inconclusive results are not listed. The call rests on the fitted dose curve; in most records, active means well fitted inhibition curve with a large enough effect; inconclusive means small, poorly fitted or top-dose-only effect; inactive means no such curve, though single readings can be large or run the other way.

target: Coelenterazine h 2-monooxygenase (Renilla reniformis) (UniProt P27652); assay: qHTS Assay for Inhibitors of Sea Pansy Luciferase from the GSK Published Protein Kinase Inhibitor Set; conditions: purified Renilla luciferase, luminescence; series mostly up to 57.5 µM; activity change, negative = inhibition: at the top concentration
In short: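 qHTS (roughly 60 uM down to 300 pM) against 1 nM Renilla luciferase, substrate coelenterazine h 5 uM, Tris acetate pH 7.5 buffer with NaCl, Tween-20 and BSA. Luminescence measured after an average 2 min incubation.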

Sequence of Coelenterazine h 2-monooxygenase (Renilla reniformis) (P27652 whole entry, looked up): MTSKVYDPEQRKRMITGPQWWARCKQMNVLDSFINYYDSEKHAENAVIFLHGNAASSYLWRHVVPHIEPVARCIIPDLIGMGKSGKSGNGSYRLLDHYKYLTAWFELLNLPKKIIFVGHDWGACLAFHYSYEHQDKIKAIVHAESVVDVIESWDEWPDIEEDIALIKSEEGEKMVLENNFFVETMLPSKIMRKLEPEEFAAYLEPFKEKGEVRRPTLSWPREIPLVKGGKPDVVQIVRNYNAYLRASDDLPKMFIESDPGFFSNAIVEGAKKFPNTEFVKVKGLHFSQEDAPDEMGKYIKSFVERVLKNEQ

Activity change, negative = inhibition, inactive:
Nc1ncnc2occ(-c3ccc(NC(=O)Nc4cccc(C(F)(F)F)c4)cc3)c12 33.6%
c1cnn2ncc(-c3ccnc(NCCCN4CCOCC4)n3)c2c1 20.5%
CS(=O)(=O)CCNCc1ccc(-c2ccc3ncnc(Nc4ccc(OCc5ccccc5)cc4)c3c2)o1 16.4%
CCCN(CCS(C)(=O)=O)Cc1ccc(-c2ccc3ncnc(Nc4ccc(OCc5cccc(F)c5)c(Cl)c4)c3c2)o1 42%
CC(C)(CO)CNC(=O)c1ccc2[nH]c(O)c(N=Nc3ccc(S(N)(=O)=O)cc3)c2c1 11.9%
COc1cc(C=NNc2ncnc3c2cnn3-c2ccccc2)ccc1O 34.5%
Cc1ccc(C(=O)NC(C)C)cc1-c1ccc(C(=O)NCC2CC2)cc1 26.6%
Clc1ccc(-c2nn3ncccc3c2-c2ccnc(Nc3ccccc3)n2)cc1 49.5%
CN1CCC(n2cnc(-c3ccc(F)cc3)c2-c2ccnc(N)n2)CC1 12.6%
c1ccc(Oc2ccc(Nc3ncc(-c4ccccc4)o3)cc2)cc1 36.9%
Clc1ccc(CNc2nccc(-c3cnn4ncccc34)n2)cc1 37.5%
COc1cccc(-n2ncc3c(NN=Cc4cccc(F)c4)ncnc32)c1 32.8%
COc1cccc(-c2c[nH]c3c(NN=Cc4ccncc4)ncnc23)c1 39.2%
CNC(=O)c1cncc(C=Cc2c(C)cccc2C)c1 11.8%
Fc1ccc(-c2nn3ncccc3c2-c2ccnc(Nc3ccc4c(c3)OCCO4)n2)cc1 39.4%
COc1ccccc1Nc1ncc(-c2ccccc2)o1 4.64%
NC(=O)c1cccc(Nc2nccc(Nc3cccc4[nH]ncc34)n2)c1 18.3%
O=C1NC(=O)C(c2ccc(Cl)cc2)=C1Nc1ccc(Cl)c(C(=O)O)c1 21.8%
CC(=O)NCc1cccc(C#Cc2cncnc2Nc2ccc(OCc3cccc(F)c3)c(Cl)c2)c1 35.6%
CS(=O)(=O)CCNCc1ccc(-c2ccc3ncnc(Nc4ccc(OCc5cccc(C(F)(F)F)c5)cc4)c3c2)o1 41.9%
Cc1cc(O)cc(C)c1C=Cc1cncc(C(=O)N(C)C)c1 3.41%
O=C(Nc1n[nH]c2cc(-c3ccccc3)ccc12)C1CC1 34.2%
FC(F)(F)c1cccc(-c2nn3ncccc3c2-c2ccnc(Nc3ccc4c(c3)OCCO4)n2)c1 48.6%
N#Cc1c(NC(=O)c2cccc3ccccc23)sc2c1CCCC2 9.19%
